Results on eight molecules are retold here after PubChem BioAssay (NCI).

Each structure is given as a SMILES string. The panel holds about 83,000 compounds, 20% with a hit somewhere; the sample as a whole holds those more often.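 Results are percent growth after 48 hours of single-concentration exposure. 100 means growth as in untreated cells, lower positive values show inhibition; negative values down to -100 show cell death.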 Values without a mark were called inactive. The source made the active and inactive calls. How the source made its calls: active means growth percent below 10; inactive means the rest.

Common to all, as to assay: NCI-60 one-dose screen, 48 h (100 = growth as untreated, 0 = no growth, -100 = all killed)
Assay [1] deals with SK-MEL-2 melanoma. Conditions: 10 µM unless noted.
The test system of assay [2] is EKVX NSCLC. Conditions: 10 µM unless noted.
Assay [3] concerns SN12C renal. The conditions noted are these: 10 µM unless noted.
The subject of assay [4] is UO-31 renal. The conditions noted are these: 10 µM unless noted.
In assay [5] the test system is TK-10 renal. The conditions noted are these: 10 µM unless noted.
In assay [6] the test system is ACHN renal. The conditions noted are these: 10 µM unless noted.
Assay [7] has as its system CAKI-1 renal. The conditions noted are these: 10 µM unless noted.
For assay [8], the system named is A498 renal. Conditions: 10 µM unless noted.
In assay [9] the test system is CCRF-CEM leukemia. Conditions: 10 µM unless noted.
For assay [10], the system named is MOLT-4 leukemia. The conditions noted are these: 10 µM unless noted.
Assay [11] relates to SR leukemia. The conditions noted are these: 10 µM unless noted.
For assay [12], the system named is RPMI-8226 leukemia. The conditions noted are these: 10 µM unless noted.
The subject of assay [13] is OVCAR-8 ovarian. The conditions noted are these: 10 µM unless noted.
Assay [14] deals with OVCAR-5 ovarian. The conditions noted are these: 10 µM unless noted.
Assay [15] relates to SK-OV-3 ovarian. The conditions noted are these: 10 µM unless noted.
Assay [16] deals with IGROV1 ovarian. Conditions: 10 µM unless noted.
The subject of assay [17] is OVCAR-3 ovarian. The conditions noted are these: 10 µM unless noted.
Assay [18] deals with HS 578T breast. The conditions noted are these: 10 µM unless noted.
Assay [19] deals with NCI/ADR-RES ovarian. Conditions: 10 µM unless noted.
Assay [20] relates to OVCAR-4 ovarian. The conditions noted are these: 10 µM.

In the case of `O=[N+]([O-])c1ccc(O)c(-c2nc3ccccc3s2)c1`, the growth in assay [1] is 99%; in assay [2], 83.6%; in assay [3], 64.9%; in [4], 43.5%; in [5], 82.4%; in assay [6], 85.6%. Moreover, the growth in assay [7] was 73%; in [8] it was 42.6%; in assay [9], 77.3%; in [10], 65.3%; in assay [11] it was 84.5%; in assay [12], 51.1%. Further, the growth was 92% in assay [13]; 112% in [14]; 81.2% in assay [15]; 70% in [16]; 47.9% in [17]; 67.3% in assay [18]. Also, the growth in assay [19] was 82.8%.

As for `O=C(N=c1n(-c2ccccc2)nc2n1CCN2C1=NCCN1C(=O)c1ccc(Cl)cc1)c1ccc(Cl)cc1`, the growth was 83.3% in [1]; 77.1% in [2]; 80.8% in [3]; 59.8% in assay [4]; 74.6% in [5]; 59.1% in assay [6]. Besides, the growth in [7] is 75.2%; in [8], 73.7%; in [9], 51.4%; in assay [10], 14.5%; in [11] it was 73.9%; in assay [12], 73.2%. In addition, the growth in assay [13] was 78.7%; in [14], 88.8%; in [15], 92.9%; in [16] it was 59%; in [17], 53.6%; in assay [18], 82.7%. Also, the growth in [19] was 73.3%.

As to `N#Cc1c(Cl)nc(SCC2CO2)nc1-c1ccccc1` (centres undefined), the growth is 70.1% in assay [1]; 99.6% in assay [2]; 95.9% in assay [3]; 66.1% in [4]; 111% in assay [5]; 95.5% in assay [6]. The growth in assay [7] was 87.9%; in assay [8] it was 108%; in assay [9], 110%; in assay [10] it was 113%; in [11], 89.8%; in [12], 103%. Moreover, the growth in [13] is 51.6%; in assay [14], 101%; in assay [15] it was 70.2%; in assay [17], 137%; in assay [18], 121%; in assay [19], 108%.

As to `Cc1ccc(S(=O)(=O)N/N=C2\CC3CCC2(C)C3(C)C)cc1` (centres undefined), the growth in assay [1] is 76.8%; in assay [2], 105%; in assay [3] it was 93.5%; in assay [4] it was 86.4%; in assay [5], 137%; in assay [6], 102%. Moreover, the growth in assay [7] is 78.5%; in assay [8], 105%; in assay [9], 112%; in assay [10], 111%; in assay [11], 105%; in [12], 97.4%. Also, the growth in [13] is 88.8%; in assay [14], 83.4%; in assay [15], 114%; in [17] it was 103%; in [18], 120%; in assay [19], 213%.

Turning to `CC1(C)C(=O)/C(=C\c2ccco2)C[C@]2(C)[C@H]3CC=C4[C@@H]5C[C@](C)(C(=O)O)CC[C@]5(C)CC[C@@]4(C)[C@]3(C)CC[C@@H]12`, the growth in assay [1] is -57.5% [100 µM] (active); in assay [2], -71.4% [100 µM] (active); in assay [3] it was -50.8% [100 µM] (active); in [4], -95.5% [100 µM] (active); in assay [5], -46.1% [100 µM] (active); in [6] it was -79.9% [100 µM] (active). Moreover, the growth in assay [7] is -66.6% [100 µM] (active); in assay [8] it was -89.2% [100 µM] (active); in assay [9], -22.7% [100 µM] (active); in [10] it was -21% [100 µM] (active); in assay [11] it was 46.8% [100 µM]; in [12] it was 0.425% [100 µM] (active). For the same molecule, the growth in [13] is -46.1% [100 µM] (active); in assay [14], -46.2% [100 µM] (active); in [15] it was -77.2% [100 µM] (active); in [16] it was -61.9% [100 µM] (active); in [17], -60.1% [100 µM] (active); in assay [18], -16.2% [100 µM] (active). The growth in assay [19] is -49.5% [100 µM] (active).

As to `Cn1cc(-c2nnc(-c3cn(C)c4ncccc34)s2)c2ccccc21`, the growth in assay [1] is 79.8%; in assay [2] it was 70.7%; in assay [3], 50.3%; in assay [4], 39%; in assay [5], 79.9%; in assay [6], 86.6%. Moreover, the growth was 47% in assay [7]; 31% in [8]; 38.3% in assay [9]; 47.9% in [10]; 26.5% in assay [11]; 43.9% in assay [12]. The growth in assay [13] was 90.9%; in assay [14], 90%; in assay [16], 70.2%; in assay [17], 40.1%; in assay [18] it was 83.7%; in assay [19], 48%.

`CCOC(=O)c1nc2c3ccccc3ccn2c1C(=O)OC`: the growth in [1] was 102%; in [2] it was 80.2%; in [3], 96.9%; in assay [4], 91.7%; in assay [5], 81.1%; in assay [6], 94%. Moreover, the growth in [7] was 97.2%; in [8], 64%; in [9], 88.2%; in [10] it was 84.5%; in assay [11], 130%; in assay [12], 86.9%. Besides, the growth is 100% in assay [13]; 89.5% in [14]; 94% in assay [15]; 94.3% in [16]; 106% in assay [17]; 105% in assay [18]. Further, the growth in assay [19] was 102%.

On to `C=CCCCCCCCCC(=O)OC(C)C`, for which the growth in assay [1] was 101%; in assay [2], 101%; in [3] it was 105%; in [4] it was 88.9%; in assay [5], 101%; in [6] it was 107%. Moreover, the growth was 107% in assay [7]; 91.4% in [8]; 95.2% in assay [10]; 89% in [11]; 99.7% in assay [12]; 104% in [13]. Further, the growth is 99.2% in [14]; 112% in assay [20]; 102% in [15]; 109% in assay [16]; 105% in [17]; 93.9% in assay [18]. Moreover, in assay [19], the growth is 102%.
